Laboratory results: PubChem BioAssay
Calls of active or inactive are those of the source.

Assays:
[1] = system: Plasmodium falciparum Sir2 (PF13_0152, Sir2A); assay: Plasmodium falciparum Sir2A binding compounds – biochemical, small-molecule microarray, 635 nm fluorescence, primary screen (AID 1098); details: fluorescence 635 nm, higher = more signal;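 also: score merges spot fluorescence intensity with its signal-to-noise ratio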
[2] = probe aDKK1 binding to arrayed compounds – biochemical, biotinylated probe, 635/667 nm fluorescence, primary screen (AID 1099); details: small-molecule microarray, higher = more signal;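 also: score merges 667nm spot fluorescence with signal to noise across triplicate slides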
[3] = probe aCHRDL2 binding to arrayed compounds – biochemical, biotinylated probe, 635/667 nm fluorescence, primary screen (AID 1100); details: small-molecule microarray, higher = more signal
[4] = change in splice reporter luminescence, either direction, cell-based, HEK293, spliceosome inhibition project, primary screen (AID 1101); details: HEK293 splicing luciferase reporter, 24 h, higher = more signal, called active from +8 up or from −8 down;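 also: HEK293 cells carrying a splicing-competent luciferase reporter gene; test concentration not given here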
[5] = molecular target: Fibroblast growth factor 10 (Homo sapiens) (UniProt O15520); assay: compounds binding fibroblast growth factor 10 – biochemical, small-molecule microarray, 635 nm fluorescence, primary screen (AID 1102); details: FGF10 binding, fluorescence 635 nm, higher = more signal
Chain of Fibroblast growth factor 10 (Homo sapiens) (O15520 whole entry, looked up): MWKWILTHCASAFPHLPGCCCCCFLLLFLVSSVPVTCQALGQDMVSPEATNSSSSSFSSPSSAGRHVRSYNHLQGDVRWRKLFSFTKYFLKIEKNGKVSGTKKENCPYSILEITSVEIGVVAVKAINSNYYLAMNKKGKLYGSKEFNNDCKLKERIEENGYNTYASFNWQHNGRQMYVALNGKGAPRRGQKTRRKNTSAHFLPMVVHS

[6] = system: glycogen synthase kinase-3 (GSK3A per assay name; protocol says GSK3B); assay: compounds binding glycogen synthase kinase-3 – biochemical, small-molecule microarray, 635 nm fluorescence, GSK3A, primary screen (AID 1103); details: fluorescence 635 nm, higher = more signal; also: the record names both GSK3A and GSK3B
[7] = molecular target: Epidermal growth factor receptor (Homo sapiens) (UniProt P00533); assay: compounds binding epidermal growth factor receptor – biochemical, small-molecule microarray, 635 nm fluorescence, primary screen (AID 1104); details: EGFR binding, higher = more signal;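 also: score merges 667 nm emission intensity with spot signal to noise over triplicate slides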
Chain of Epidermal growth factor receptor (Homo sapiens) (P00533 whole entry, looked up): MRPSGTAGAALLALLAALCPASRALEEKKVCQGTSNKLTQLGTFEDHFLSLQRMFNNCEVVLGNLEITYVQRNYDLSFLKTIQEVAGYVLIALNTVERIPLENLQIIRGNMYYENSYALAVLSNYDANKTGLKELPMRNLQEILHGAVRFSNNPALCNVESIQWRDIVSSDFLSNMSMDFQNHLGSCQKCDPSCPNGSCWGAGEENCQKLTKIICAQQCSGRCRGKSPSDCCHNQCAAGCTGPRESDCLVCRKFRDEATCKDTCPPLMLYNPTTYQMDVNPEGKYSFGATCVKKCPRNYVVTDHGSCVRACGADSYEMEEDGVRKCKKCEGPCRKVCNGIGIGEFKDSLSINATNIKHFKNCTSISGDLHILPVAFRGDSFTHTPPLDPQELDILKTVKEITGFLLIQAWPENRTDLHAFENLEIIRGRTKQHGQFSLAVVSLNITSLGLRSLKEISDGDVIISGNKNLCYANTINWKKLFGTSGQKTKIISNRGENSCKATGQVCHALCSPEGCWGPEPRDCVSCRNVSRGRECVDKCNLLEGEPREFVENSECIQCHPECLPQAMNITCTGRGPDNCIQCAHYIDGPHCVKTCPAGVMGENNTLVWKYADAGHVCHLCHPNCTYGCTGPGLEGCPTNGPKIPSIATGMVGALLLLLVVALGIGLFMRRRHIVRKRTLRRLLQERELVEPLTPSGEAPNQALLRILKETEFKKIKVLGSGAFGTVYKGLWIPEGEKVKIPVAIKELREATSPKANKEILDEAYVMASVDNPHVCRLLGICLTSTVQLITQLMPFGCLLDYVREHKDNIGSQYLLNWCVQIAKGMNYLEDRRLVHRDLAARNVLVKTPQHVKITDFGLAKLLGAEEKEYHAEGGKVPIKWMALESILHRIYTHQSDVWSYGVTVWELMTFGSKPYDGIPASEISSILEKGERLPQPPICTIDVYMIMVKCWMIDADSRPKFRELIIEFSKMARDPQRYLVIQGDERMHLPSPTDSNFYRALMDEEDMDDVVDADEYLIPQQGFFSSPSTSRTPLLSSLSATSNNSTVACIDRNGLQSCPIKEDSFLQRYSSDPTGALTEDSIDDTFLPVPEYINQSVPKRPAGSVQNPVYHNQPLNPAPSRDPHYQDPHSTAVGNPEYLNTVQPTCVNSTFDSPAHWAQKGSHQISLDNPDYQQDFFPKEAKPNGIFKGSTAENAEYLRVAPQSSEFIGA

[8] = molecular target: Follistatin-related protein 3 (Homo sapiens) (UniProt O95633); assay: compounds binding follistatin-related protein 3 – biochemical, small-molecule microarray, 635 nm fluorescence, primary screen (AID 1105); details: FSTL3 binding, higher = more signal;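 also: score merges emission near 667 nm and signal to noise per printed spot across three slides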
Chain of Follistatin-related protein 3 (Homo sapiens) (O95633 whole entry, looked up): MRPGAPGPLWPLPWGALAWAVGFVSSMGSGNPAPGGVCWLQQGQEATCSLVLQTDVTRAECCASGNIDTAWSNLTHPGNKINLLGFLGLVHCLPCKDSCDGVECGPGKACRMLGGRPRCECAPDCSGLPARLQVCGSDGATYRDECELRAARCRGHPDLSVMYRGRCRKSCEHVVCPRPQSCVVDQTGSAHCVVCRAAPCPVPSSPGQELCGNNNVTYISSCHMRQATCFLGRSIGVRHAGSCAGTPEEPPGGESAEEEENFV

[9] = molecular target: Dickkopf-related protein 1 (Homo sapiens) (UniProt O94907); assay: small molecules binding DKK1 protein – biochemical, small-molecule microarray, 635 nm fluorescence scan, primary screen (AID 1106); details: higher = more signal;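 also: score merges emission near 667 nm with signal to noise over three replicate slides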
Chain of Dickkopf-related protein 1 (Homo sapiens) (O94907 whole entry, looked up): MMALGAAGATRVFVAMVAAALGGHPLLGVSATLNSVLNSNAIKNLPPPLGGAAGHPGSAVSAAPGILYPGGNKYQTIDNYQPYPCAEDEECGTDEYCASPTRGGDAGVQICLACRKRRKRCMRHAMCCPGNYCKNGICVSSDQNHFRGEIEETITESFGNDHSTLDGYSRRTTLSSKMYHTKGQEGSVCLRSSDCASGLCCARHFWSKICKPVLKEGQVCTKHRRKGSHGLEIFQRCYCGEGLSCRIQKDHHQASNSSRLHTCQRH

[10] = system: Inhibin beta A chain (activin A); assay: small molecules binding activin A – biochemical, small-molecule microarray, 635 nm fluorescence scan, primary screen (AID 1107); details: INHBA, higher = more signal;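 also: mouse activin A protein probed at 4.33 µg/mL on printed slides; score merges bound-protein fluorescence near 667 nm with spot signal-to-noise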
[11] = system: Human papillomavirus type 1a protein E7 (residues 44-93); assay: small molecules binding HPV E7 44-93 – biochemical, small-molecule microarray, residues 44-93, 635 nm fluorescence, primary screen (AID 1108); details: fluorescence 635 nm, higher = more signal;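 also: E7 fragment applied at 1 µg/mL in TBST for 1 h at 4 C; score combines spot fluorescence with its signal to noise ratio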
[12] = hepatitis C replication reporter changes, two-sided – Huh7 cells, luciferase reporter, HCV replication inhibitor project, primary screen (AID 1109); details: Huh7 HCV replicon luciferase reporter, 48 h; higher = more signal;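 also: huh7 hepatoma cells harbouring a luciferase neomycin HCV replicon reporter; luciferase luminescence as measure of HCV replicon replication; test concentration not given here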
[13] = molecular target: Left-right determination factor 2 (Homo sapiens) (UniProt O00292); assay: small molecules binding LEFTY2 protein – biochemical, small-molecule microarray, 635 nm fluorescence scan, primary screen (AID 1110); details: higher = more signal
Chain of Left-right determination factor 2 (Homo sapiens) (O00292 whole entry, looked up): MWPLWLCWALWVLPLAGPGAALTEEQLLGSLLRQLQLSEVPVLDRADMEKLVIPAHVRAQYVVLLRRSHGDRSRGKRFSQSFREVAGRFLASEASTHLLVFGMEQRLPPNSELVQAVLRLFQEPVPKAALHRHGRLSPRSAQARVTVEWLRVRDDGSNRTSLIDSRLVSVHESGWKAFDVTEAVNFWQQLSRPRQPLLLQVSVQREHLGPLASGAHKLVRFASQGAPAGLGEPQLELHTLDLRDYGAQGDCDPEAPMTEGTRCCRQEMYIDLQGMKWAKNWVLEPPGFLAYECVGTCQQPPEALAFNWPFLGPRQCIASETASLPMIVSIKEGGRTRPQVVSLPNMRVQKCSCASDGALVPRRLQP

[14] = molecular target: Calmodulin-1 (Homo sapiens) (UniProt P0DP23); assay: small molecules binding calmodulin-1 with EGTA – biochemical, small-molecule microarray, Cy5-labelled CALM1, profiling panel (AID 1111); details: Cy5-CALM1 binding fluorescence, higher = more signal;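 also: labelled calmodulin applied in Tris saline Tween buffer holding calcium plus EGTA and DTT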
[15] = molecular target: Calmodulin-1 (Homo sapiens) (UniProt P0DP23); assay: small molecules binding Ca-loaded calmodulin-1 – biochemical, small-molecule microarray, Cy5-labelled CALM1, plus calcium, artefact control for SMM control-protein annotation, profiling panel (AID 1112); details: Cy5-CALM1 binding fluorescence, higher = more signal;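 also: score merges spot fluorescence with signal to noise from triplicate slides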
[16] = probe aWnt5a binding to arrayed compounds – biochemical, biotinylated probe, 635/667 nm fluorescence, primary screen (AID 1113); details: small-molecule microarray, higher = more signal;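 also: score merges 667 nm fluorescence intensity with signal-to-noise per printed feature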
[17] = probe aShh binding to arrayed compounds – biochemical, biotinylated probe, 635/667 nm fluorescence, primary screen (AID 1114); details: small-molecule microarray, higher = more signal;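 also: probe is biotin-labelled aShh protein from a stem cell growth factor screen; measures binding of labelled protein to compounds printed on the slide; score merges feature fluorescence at 667 nm with signal-to-noise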
[18] = probe aNog binding to arrayed compounds – biochemical, biotinylated probe, 635/667 nm fluorescence, primary screen (AID 1115); details: small-molecule microarray, higher = more signal;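 also: probe is biotinylated aNog protein used at 0.15 µg/mL for 1 h at 4 C; z-score combines 667 nm fluorescence of each spot with its signal to noise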
[19] = molecular target: Torsin-1A-interacting protein 1 (Homo sapiens) (UniProt Q5JTV8); assay: compound microarray binding of lysate hLAP1 – cell lysate, small-molecule microarray, COS7 lysate, 635/667 nm fluorescence, primary screen (AID 1116); details: 635 nm fluorescence, higher = more signal
Chain of Torsin-1A-interacting protein 1 (Homo sapiens) (Q5JTV8 whole entry, looked up): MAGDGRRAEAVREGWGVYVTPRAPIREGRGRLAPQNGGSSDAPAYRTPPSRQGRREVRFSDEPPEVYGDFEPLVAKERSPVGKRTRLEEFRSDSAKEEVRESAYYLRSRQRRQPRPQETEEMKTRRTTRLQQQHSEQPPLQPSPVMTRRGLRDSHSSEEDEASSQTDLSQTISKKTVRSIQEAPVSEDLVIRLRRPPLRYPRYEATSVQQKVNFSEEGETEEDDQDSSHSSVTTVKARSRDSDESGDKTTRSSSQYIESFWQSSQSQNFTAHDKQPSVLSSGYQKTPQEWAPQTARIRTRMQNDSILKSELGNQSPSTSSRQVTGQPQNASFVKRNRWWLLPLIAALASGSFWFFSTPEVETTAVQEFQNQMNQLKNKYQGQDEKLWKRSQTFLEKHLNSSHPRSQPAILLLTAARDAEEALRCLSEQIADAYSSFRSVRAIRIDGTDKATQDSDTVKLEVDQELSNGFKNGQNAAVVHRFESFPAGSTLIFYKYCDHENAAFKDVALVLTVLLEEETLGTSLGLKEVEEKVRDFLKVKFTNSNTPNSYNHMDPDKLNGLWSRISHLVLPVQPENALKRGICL

[20] = molecular target: Alpha-bungarotoxin (Bungarus multicinctus) (UniProt P60615); assay: compounds binding labelled alpha-BTX control protein – biochemical, small-molecule microarray, Alexa647 label, 635/667 nm fluorescence, artefact control for SMM control protein annotation, profiling panel (AID 1117); details: alpha-BTX-A647 binding fluorescence, higher = more signal
Chain of Alpha-bungarotoxin (Bungarus multicinctus) (P60615 whole entry, looked up): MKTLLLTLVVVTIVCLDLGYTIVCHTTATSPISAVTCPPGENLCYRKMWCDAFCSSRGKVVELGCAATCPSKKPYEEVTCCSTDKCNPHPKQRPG

## COC(=O)[C@@]1(Cc2ccc(F)cc2)[C@H]2c3cc(C(=O)N4CCCC4)n(CCN4CNCC4=O)c3C[C@H]2CN1C(=O)c1ccccc1
[1]
  composite z-score: 1.51
[2]
  composite z-score: 0.845
[3]
  composite z-score: 0.82
[4]
  z-score: 1.64 (inactive)
[5]
  composite z-score: -0.142
[6]
  composite z-score: 1.26
[7]
  composite z-score: -0.472
[8]
  composite z-score: 0.131
[9]
  composite z-score: -1.29
[10]
  composite z-score: 0.781
[11]
  composite z-score: 1.44
[12]
  z-score: -1.8
[13]
  composite z-score: -1
[14]
  composite z-score: -0.606
[15]
  composite z-score: -0.234
[16]
  composite z-score: 0.307
[17]
  composite z-score: 0.151
[18]
  composite z-score: -0.158
[19]
  composite z-score: 2.1
[20]
  composite z-score: 1.07

## NCCCCCNC(=O)[C@@H]1C[C@@H]2C(=O)NCC(=O)N2[C@@H]1c1cccc(OCCO)c1
[1]
  composite z-score: 1.06
[2]
  composite z-score: 0.237
[3]
  composite z-score: 0.0759
[4]
  z-score: -0.852 (inactive)
[5]
  composite z-score: 1
[6]
  composite z-score: 1.26
[7]
  composite z-score: 0.396
[8]
  composite z-score: 0.669
[9]
  composite z-score: 1.05
[10]
  composite z-score: 0.732
[11]
  composite z-score: 1.2
[12]
  z-score: -0.878
[13]
  composite z-score: 0.79
[14]
  composite z-score: 0.885
[15]
  composite z-score: 0.433
[16]
  composite z-score: -0.0202
[17]
  composite z-score: 0.412
[18]
  composite z-score: 0.217
[19]
  composite z-score: 0.513
[20]
  composite z-score: 1.01

## COC(=O)C(CC#Cc1ccc2c(c1)[C@]1(C(=O)N2)[C@H](c2ccccc2OCCO)N2[C@H](c3ccccc3)[C@H](c3ccccc3)OC(=O)[C@H]2[C@@H]1C(=O)NC[C@H](O)c1ccccc1)C(=O)OC
[1]
  composite z-score: 1.65
[2]
  composite z-score: -0.378
[3]
  composite z-score: 0.702
[4]
  z-score: -0.267 (inactive)
[5]
  composite z-score: 0.928
[6]
  composite z-score: 1.26
[7]
  composite z-score: 0.361
[8]
  composite z-score: 0.682
[9]
  composite z-score: 0.521
[10]
  composite z-score: 0.897
[11]
  composite z-score: 1.39
[12]
  z-score: -2.08
[13]
  composite z-score: 0.261
[14]
  composite z-score: 0.0614
[15]
  composite z-score: -0.316
[16]
  composite z-score: 0.285
[17]
  composite z-score: 2.44
[18]
  composite z-score: 0.108
[19]
  composite z-score: 2.19
[20]
  composite z-score: 0.971

## [N-]=[N+]=Nc1ccccc1C[C@]1(C(N)=O)N=C(c2ccc(OCCCO)cc2)O[C@H]1c1ccccc1N=[N+]=[N-]
[1]
  composite z-score: 0.902
[2]
  composite z-score: 0.504
[3]
  composite z-score: 0.676
[4]
  z-score: -1.82 (inactive)
[5]
  composite z-score: 0.856
[6]
  composite z-score: 0.966
[7]
  composite z-score: 0.188
[8]
  composite z-score: -0.0523
[9]
  composite z-score: -0.442
[10]
  composite z-score: 1.25
[11]
  composite z-score: 1.38
[12]
  z-score: -2.55
[13]
  composite z-score: -0.0114
[14]
  composite z-score: 1.55
[15]
  composite z-score: 0.873
[16]
  composite z-score: 0.0799
[17]
  composite z-score: 0.162
[18]
  composite z-score: 1.03
[19]
  composite z-score: 0.776
[20]
  composite z-score: 0.702

## O=C1C=C(c2ccccc2)C(=O)c2ccc([C@H]3Oc4ccccc4S(=O)(=O)N4CCC[C@@H]34)cc21
[1]
  composite z-score: -0.186
[2]
  composite z-score: -0.39
[3]
  composite z-score: -0.6
[4]
  z-score: 0.781 (inactive)
[5]
  composite z-score: -0.101
[6]
  composite z-score: -0.191
[7]
  composite z-score: 0.496
[8]
  composite z-score: -0.266
[9]
  composite z-score: 0.714
[10]
  composite z-score: 1.04
[11]
  composite z-score: -1.08
[12]
  z-score: -4.28
[13]
  composite z-score: -0.272
[14]
  composite z-score: -0.623
[15]
  composite z-score: -0.351
[16]
  composite z-score: -0.172
[17]
  composite z-score: -0.117
[18]
  composite z-score: -0.23
[19]
  composite z-score: -0.239
[20]
  composite z-score: -0.0257
